Cycloheximide cs = counter-screen hit for Shiga toxin inhibitors, cycloheximide; cell reporter, cycloheximide protein synthesis inhibition counterscreen; max response, %; actives 12% (n = 300,000); in the data active = max response mostly above about 13%, no sharp cut-off; inactive = mostly below about 14%; also: read at 38.3 µM for the half of the compounds with a filed dose
AmpC inh no detg = inhibitors of E. coli AmpC beta-lactamase without detergent; P00811; AmpC nitrocefin hydrolysis, absorbance 480 nm, 0.0001% Triton; Potency, µM (top dose mostly 57.1 µM), actives largely listed as inhibitors; actives 0.52% (n = 330,000); AID 485341; also: nearly all actives have a fitted effect of over 20% in size
Target sequence (P00811 whole entry, looked up): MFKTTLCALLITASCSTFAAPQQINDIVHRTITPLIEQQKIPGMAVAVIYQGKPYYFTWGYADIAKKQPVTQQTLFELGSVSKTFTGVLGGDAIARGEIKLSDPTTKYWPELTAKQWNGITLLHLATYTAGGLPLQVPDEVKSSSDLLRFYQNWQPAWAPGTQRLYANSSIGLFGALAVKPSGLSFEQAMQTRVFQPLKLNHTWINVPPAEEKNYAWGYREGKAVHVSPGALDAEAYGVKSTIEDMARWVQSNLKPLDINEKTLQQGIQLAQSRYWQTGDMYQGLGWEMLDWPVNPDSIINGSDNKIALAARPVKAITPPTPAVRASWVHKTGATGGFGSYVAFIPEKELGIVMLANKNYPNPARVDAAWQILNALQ
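AmpC (5.3 nM in the dispensed reagent) in 20 mM phosphate pH 7.0 with 0.01% (detergent screen) or 0.0001% Triton X-100 was preincubated with compounds for 15 min at room temperature. Nitrocefin was then added from an 800 uM solution, and hydrolysis was followed at 480 nm.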
SARS PLP yeast = SARS-CoV PLP inhibition in yeast | Potency, µM (titrated, usually from 32.9 µM), most hits filed as activators | AID 485353 | S. cerevisiae expressing SARS-CoV PLpro, growth rescue | actives 0.19% (n = 330,000); calls by dose curve; also: nearly all actives have a fitted effect of over 55% in size
AmpC detergent = AmpC beta-lactamase inhibition with detergent present; P00811; AmpC hydrolysis of nitrocefin, absorbance 480 nm, 0.01% Triton; Potency, µM (top dose mostly 114 µM), hits mostly inhibitors; actives 0.041% (n = 370,000); also: nearly all actives have a fitted effect of over 25% in size
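AmpC (5.3 nM in the dispensed reagent) in 20 mM phosphate pH 7.0 with 0.01% (detergent screen) or 0.0001% Triton X-100 was preincubated with compounds for 15 min at room temperature. Nitrocefin was then added from an 800 uM solution, and hydrolysis was followed at 480 nm.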
AMA1-RON2 inh = disrupts binding of P. falciparum AMA1 to RON2 | AlphaScreen AMA1-biotinylated RON2 peptide binding | Potency, µM (doses to about 58.2 µM), hits mostly inhibitors | actives 0.2% (n = 360,000); also: nearly all actives have a fitted effect of over 45% in size
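AMA1 (3D7) with his tag at 25 nM final met compounds first, then biotinylated RON2 peptide at 25 nM; detection used donor plus acceptor beads, 10 µg/mL apiece, read by AlphaScreen after 30 min at room temperature.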
Shiga inhibitor = blocks Shiga toxin action in Vero cells | Vero cells, Shiga toxin protein synthesis inhibition reporter | actives 9.2% (n = 290,000) | inhibition, % at 38.7 µM; in the data active = inhibition mostly above about 28%, no sharp cut-off; inactive = mostly below about 43%
Hits are given with their value; 0 = inactive; ? = inconclusive; - = no result given; ! = a repeat was not active; [ ] = another dose, or the depositor's remark. The full list was thinned out, with hits kept by preference. Unless noted, calls follow the shape of the dose curve; as a rule, active = well fitted curve in the direction sought with a large enough effect; inconclusive = small, poorly fitted or top-dose-only effect, or another doubt; inactive = no such curve, though single readings can be large; an effect the other way counts as inactive or inconclusive.

SMILES | Cycloheximide cs | AmpC inh no detg | SARS PLP yeast | AmpC detergent | AMA1-RON2 inh | Shiga inhibitor
O=C(Nc1ccccc1)O/N=C/c1ccc(F)cc1 | 26.6 | 0 | 0 | ? | 0 | 53.6
O=C(NCCN1CCOCC1)c1cc(-c2ccc(F)cc2)on1 | 0 | 0 | 0 | 0 | 0 | 0
O=C1C(=O)c2ccccc2C(O)=C1CCCCl | 0 | 0 | 0 | 0 | 0 | 0
O=C(CSc1ccc(-c2cccs2)nn1)c1cccs1 | 45.9 | 0 | 0 | 0 | 0 | 103.8
CC1CN(C(=O)c2cc3c(=O)n4ccccc4nc3n2C)CC(C)O1 (stereo not drawn) | 0 | 0 | 0 | 0 | 11µM | 0
CC(NC(=O)C1CC1)c1ccc(-c2ccccc2)cc1 (stereo not drawn) | 0 | 0 | 0 | 0 | 0 | 0
Cc1cccc(-n2ncc3c(N4CCCCCC4)ncnc32)c1 | - | - | - | 0 | - | -
CC(=O)Nc1cccc(NC(=O)CCc2ccccc2)c1 | 0 | 0 | 0 | 0 | 0 | 138.5
COc1ccc(CCOC(=O)c2cccc(NC(C)=O)c2)cc1 | 36.2 | 0 | 0 | 0 | 0 | 52.1
CCCN1C(=O)/C(=C/c2nc3ccccc3c(=O)[nH]2)c2cc(C)ccc21 | 11 | 0 | 0 | 0 | 0 | 0
CCN(CC)S(=O)(=O)c1ccc(OC)c(NC(=O)CSCc2c(C)noc2C)c1 | - | 0 | 0 | - | 0 | -
CCCn1nnc(NC(=O)c2ccccc2Br)n1 | 0 | 0 | 0 | 0 | 0 | 49
COc1ccc(C(=O)Nc2ccc3c(c2)n(C)c(=O)n3C)cc1OC | 0 | 0 | 0 | 0 | 0 | 0
COC(=O)c1c(C)cc(O)cc1O | - | - | - | - | 0 | -
N/C(=N\OC(=O)COc1ccc2ccccc2c1)c1ccncc1 | 30.5 | 0 | 0 | 0 | 0 | 34.4
O=C(Nc1ccccc1C(=O)O)c1cccc(NC(=O)c2ccc(Br)o2)c1 | 0 | ? | 0 | 0 | 0 | 0
COc1ccc(Cc2nn[nH]n2)cc1 | 0 | 0 | 0 | 0 | 0 | 0
OCc1nc2ccccc2n1CCCOc1ccccc1 | 30.1 | 0 | 0 | 0 | 0 | 34.8
CC(=O)N(C)c1ccc(NC(=S)Nc2cccc3ccccc23)cc1 | 43.9 | 0 | 0 | ? | 0 | 82.9
CCN(CC)c1ccc(C2Nc3cccc4cccc(c34)N2)cc1 | 25 | 0 | 0 | 0 | 0 | 0
COc1ccc(-c2nnc(SCC(=O)c3cccs3)o2)cc1 | 29.3 | 0 | 0 | 0 | 0 | 94.8
COc1nc(OCC#N)nc(N(C)C)n1 | 0 | 0 | 0 | 0 | 0 | 0
Cc1ccc(C)c(NC(=S)NCCCN2CCOCC2)c1 | 0 | 0 | 0 | 0 | 0 | 0
COc1ccc(O)c(C(=O)c2cnn(-c3ccccn3)c2)c1 | 33 | 0 | 0 | 0 | 0 | 63
c1ccc(CSC2=NCCS2)cc1 | 0 | 0 | 0 | 0 | 0 | 120
SMILES | Cycloheximide cs | AmpC inh no detg | SARS PLP yeast | AmpC detergent | AMA1-RON2 inh | Shiga inhibitor
Cc1cccc(OCC(=O)O/N=C(\N)c2ccncc2)c1 | 19.7 | 0 | 0 | 0 | 0 | 59.3
c1ccc(C2Nc3ccccc3-c3nc4ccccc4n32)nc1 (stereo not drawn) | 0 | 0 | 0 | 0 | 0 | 0
CC(C)(C)c1nnc(NC(=S)Nc2ccccc2)s1 | 37 | 0 | 0 | 0 | 0 | 115
C/C(=N\Nc1ccc(Cl)c(C(=O)O)c1)c1ccccn1 | 94 | 0 | 0 | 0 | 0 | 138
COCCN(CC1CCCN(C2Cc3ccccc3C2)C1)C(=O)c1cccs1 (stereo not drawn) | 27 | 0 | 0 | 0 | 0 | 29
O=[N+]([O-])c1ccc(CSc2ccccn2)cc1 | 38.9 | 0 | 0 | ? | 0 | 0
Oc1cc2c(cc1O)C1c3ccc(O)c(O)c3OCC1(O)C2 (stereo not drawn) | 0 | 0 | 0 | 0 | 2µM | 0
CCN(CC)CC(C)(C)COC(=O)c1oc2ccccc2c1C | 0 | 0 | 0 | 0 | 0 | 43
C=C(C)C(=O)OCC(=O)NCc1ccccc1 | 36 | 0 | 0 | 0 | 0 | 114
N/C(=N\OC(=O)c1ccccc1Cl)c1ccncc1 | 17 | 0 | 0 | 0 | 0 | 71
COc1cc(/C=N/NC(=O)COc2cc(C)cc(C)c2)ccc1OS(=O)(=O)c1ccc(C)cc1 | 0 | 0 | 0 | 0 | 0 | 0
CS(=O)(=O)NNC(=O)C1Cc2c(ccc3ccccc23)O1 (stereo not drawn) | 0 | 0 | 0 | 0 | 0 | 0
Cc1nc2ccccc2c(=O)n1NC(=O)C1CCC(C(C)(C)C)CC1 (stereo not drawn) | 0 | 0 | 0 | 0 | 0 | 0
Cc1cc(S(=O)(=O)NCc2ccccc2)ccc1OCC(=O)NCc1cccnc1 | 0 | 0 | 0 | 0 | 0 | 0
Cc1cc(C(=O)COC(=O)c2n[nH]c3ccccc23)c(C)n1C | 47 | 0 | 0 | 0 | 0 | 62
O=C(NC(=S)Nc1nc(-c2ccccc2)cs1)c1cccs1 | 0 | 0 | 0 | 0 | 0 | 0
CCc1ccc(CN(C)Cc2nc(Cc3cccc(C(F)(F)F)c3)no2)nc1 | 0 | 0 | 0 | 0 | 0 | 0
Cc1c(O)ccc(-c2n[nH]c(C(=O)O)c2-c2nc3ccccc3s2)c1O | 23 | 0 | 0 | 0 | 0 | 59
C/C(CC(=O)Nc1ccc(Cl)c(C(F)(F)F)c1)=N\NC(=O)c1ccccc1O | 21.7 | ? | 0 | 0 | 0 | 0
O=C(CN1CCCc2ccccc21)Nc1cc(S(=O)(=O)N2CCCC2)ccc1Cl | - | 0 | 0 | 0 | 0 | -
Cc1cc(C)[n+]2n1C(=O)C(c1ccccc1)=C2[O-] | 33! | 0 | 0 | ? | 0 | 0
O=C(O)c1ccc(Nc2ncnc3ccccc23)cc1 | 15.8 | 0 | 0 | 0 | 0 | 0
CN(CC(=O)Nc1ccc(Cl)c(C(F)(F)F)c1)C(=O)C1CCC1 | - | 0 | 0 | 0 | 0 | -
CC(C)CC(=O)NC(=S)Nc1ccc(N2CCN(C(=O)c3cccs3)CC2)cc1 | 0 | 0 | 0 | 0 | 0 | 0
CC(=O)NCCNc1nc2cc(-c3ccccc3)sc2c(=O)n1C | - | - | - | - | 0 | -
SMILES | Cycloheximide cs | AmpC inh no detg | SARS PLP yeast | AmpC detergent | AMA1-RON2 inh | Shiga inhibitor
N#CCCN(C(=O)COC(=O)CCC(=O)c1cccs1)c1ccccc1 | - | 0 | 0 | - | 0 | -
Cc1nnc(SCC(=O)c2cc(C)n(C3CC3)c2C)s1 | 81.0 | 0 | 0 | ? | 0 | 69.2
CN(C)/C=C/C(=O)c1ccc(-n2cccc2)cc1 | 30.2 | 0 | 0 | ? | 0 | 74.6
COc1ccccc1-n1cnc2cc(NCc3cccs3)ccc21 | 23 | 0 | 0 | 0 | ? | 44
CC(OC(=O)Cc1n[nH]c(=O)c2ccccc12)C(=O)Nc1ccc(F)cc1 (stereo not drawn) | - | 0 | 0 | ? | 0 | -
Nc1c(C(=O)N/N=C/c2cccnc2)cnn1-c1ccccc1 | 47 | 0 | 0 | 0 | 0 | 51
CCc1ccc(/C=C2/SC(=S)N(CC(=O)Nc3nc4ccccc4s3)C2=O)cc1 | 22 | 0 | 0 | 0 | 0 | 78
COc1ccc(OC(=O)Nc2ccccc2)cc1 | 32 | 0 | 0 | 0 | 0 | 98
c1ccc(-c2ccc(OCCCn3cncn3)cc2)cc1 | 41 | 0 | 0 | ? | ? | 61
C=CCNC(=O)c1ccc2c3n(nc2c1)-c1ccc(Cl)cc1CO3 | - | - | - | - | 0 | -

Screens (PubChem)
